Test results: PubChem BioAssay (NCATS)
Results filed as inconclusive are left out. Entries that show only a call come without a potency. A number with no mark means an inactive call. The source made the active and inactive calls. Calls follow the shape of the dose curve; as a rule, active = well fitted inhibition curve with a large enough effect; inconclusive = small, poorly fitted or top-dose-only effect; inactive = no such curve, though single readings can be large or run the other way. Non-standard residues stand in square brackets, D forms with d. Residues, ends and D or L forms follow the SMILES beside them. *: point of attachment. Nva = CCC[C@H](N)C(=O)O; Cbz = O=C(OCc1ccccc1)*

Experiment: qHTS Screen of the MIPE 4.0 Collection Against Ewings Sarcoma (RDES) (AID 1259252); also: nearly all actives have a fitted effect of over 35% in size
Settings: RD-ES Ewing sarcoma viability, CellTiter-Glo, 48 h; series mostly up to 45.8 µM
Text: There is a large unmet medical need for treatments for Ewing sarcoma, a pediatric sarcoma. We sought to identify compounds that inhibited Ewing sarcoma cells in vitro with the goal to then test promising drugs in two drug combinations in vitro to look for synergistic drug combinations. Promising combinations would then proceed to additional validation, including in vivo testing.
Using the NCATS developed oncology compound library called the Mechanism of Interrogation Plate (MIPE), four Ewing sarcoma cell lines were evaluated (TC32, TC71, RDES, EW8). Compounds, in a 12-point titration series, were incubated with cells for 48 hours and the read out was cell viability (CellTiter-Glo from Promega). These initial experiments were used to select appropriate concentrations of each single agent for subsequent two-drug matrix combinations such that the concentrations in the matrices would span both activity and non-activity.
Cells, in the log phase of growth, were seeded in 5 uL of RPMI plus 5% FBS, […] L-glutamine, 100 U/ml penicillin and 100 ug/ml streptomycin into 1536-well solid-bottom white tissue culture treated Greiner Bio One Plates (789173-F) using a MultiDrop Combi (Thermofisher Scientific) dispenser and a small sterile cassette. One column was media alone to be used as a :"no cells" control. The plates were then covered with sterilized stainless steel gasketed lids from Kalypsys. After allowing cells to attach for 4 hours, 23 nL of test compound or control (negative control DMSO and positive control 9.2 uM Bortezomib-final) were added from a 1536-well polypropylene compound source plate to each well using a 1536 head pin tool from Kalypsys. Cells were then incubated for 48 hours at 37C, 95% relative humidity and 5% CO2. After 48 hours, plates were removed from the incubator and 3 uL of CellTiter-Glo (Promega) was added using an Aurora Flying Reagent Dispenser Bioraptor. Plates were incubated at room temperature for 10 minutes prior to reading the luminescence on the Viewlux (PerkinElmer). The relative luciferase units are used to calculate the percent activity using the activity of DMSO in the cells and no cells columns for normalization of no inhibition and full inhibition respectively.
Potency is read from the fitted curve at half-maximal effect.

SMILES | Potency | viability (percent of control)
O=C1NC(=O)C(=Cc2ccc3nccc(-c4ccncc4)c3c2)S1 | 187 nM (active) | 
Oc1cc2c(cc1O)C1c3ccc(O)c(O)c3OCC1(O)C2 (stereo not given) | inactive | 
CC(C)(C)[C@H](NC(=O)c1ccc(N)c(Cl)c1)C(=O)N1CCC[C@@H]1C(=O)N[C@H](C#N)CC(=O)O |  | 112% [at 3.51 µM]
CCOC(=O)[C@H](CCc1ccccc1)N[C@@H](C)C(=O)N1[C@@H](C(=O)O)C[C@H]2CCC[C@@H]21 | 5260 nM (active) | 
COc1cc(O)c2c(c1)C1OC1C[C@H](O)[C@H](O)C(=O)C=CC[C@H](C)OC2=O (stereo not given in full) | 16600 nM (active) | 
c1ccc2c(Oc3nc(Nc4ccc(N5CCOCC5)cc4)c4ncn(C5CCCCC5)c4n3)cccc2c1 | inactive | 
C[C@H](O)[C@@H]1C(=O)N2C(C(=O)O)=C(S[C@@H]3CN[C@H](CNS(N)(=O)=O)C3)[C@@H](C)[C@@H]12 | inactive | 
CN[C@@H]1C[C@H]2O[C@@](C)([C@H]1OC)n1c3ccccc3c3c4c(c5c6ccccc6n2c5c31)C(=O)N[C@H]4O | 935 nM (active) | 
CCOc1cc2c(c(F)c1OCC)C(=N)N(CC(=O)c1cc(N3CCOCC3)c(OC)c(C(C)(C)C)c1)C2 | 9350 nM (active) | 
CCC[C@@H](C=O)NC(=O)[C@H](CC(C)C)NC(=O)[C@H](CC(C)C)NC(=O)OCc1ccccc1 (Cbz-Leu-Leu-[Nva]-aldehyde) | 1180 nM (active) | 
CC(=O)N[C@@H]1[C@H](O[C@@H]2c3ccc(c(Cl)c3)Oc3cc4cc(c3O[C@H]3O[C@H](CO)[C@@H](O)[C@H](O)[C@H]3NC(=O)CCCCCCCC(C)C)Oc3ccc(cc3Cl)C[C@H]3NC(=O)[C@H](N)c5ccc(O)c(c5)Oc5cc(O)cc(c5)[C@H](NC3=O)C(=O)N[C@H]4C(=O)N[C@H]3C(=O)N[C@@H]2C(=O)N[C@@H](C(=O)O)c2cc(O)cc(O[C@H]4O[C@H](CO)[C@@H](O)[C@H](O)[C@H]4O)c2-c2cc3ccc2O)O[C@H](CO)[C@@H](O)[C@@H]1O | inactive | 
NC(=NCCCCCCN=C(N)N=C(N)Nc1ccc(Cl)cc1)N=C(N)Nc1ccc(Cl)cc1 | 2960 nM (active) | 
Cc1[nH]c(C=C2C(=O)Nc3ccccc32)c(C)c1CCC(=O)O | 209 nM (active) | 
O=C(O)C[C@H](O)C[C@H](O)C=Cc1c(C2CC2)nc2ccccc2c1-c1ccc(F)cc1 | 2640 nM (active) | 
Cn1cnc2c(F)c(Nc3ccc(Br)cc3F)c(C(=O)NOCCO)cc21 | inactive | 
N#Cc1cc(NC(=O)Nc2nnc(-c3ccncc3)s2)ccc1-c1cn[nH]c1 | inactive | 
COc1ccc(Nc2cc(-c3cnc(N)nc3)nc(N3CCOCC3)n2)cn1 | 5900 nM (active) | 
COc1cc2c(Nc3ccc(Cl)c(Cl)c3F)ncnc2cc1OCC1C[C@@H]2CN(C)C[C@H]2C1 | 14800 nM (active) | 
CCCc1nc(C(C)(C)O)c(C(=O)O)n1Cc1ccc(-c2ccccc2-c2nn[nH]n2)cc1 | inactive | 
C[C@H]1O[C@H](O[C@H]2[C@H](O)[C@@H](O)[C@@H](O[C@H]3[C@H](O)[C@@H](O)C(O)O[C@H]3CO)O[C@H]2CO)[C@H](O)[C@@H](O)[C@H]1N[C@H]1C=C(CO)[C@@H](O)[C@H](O)[C@@H]1O (stereo not given in full) | inactive | 

SMILES | Potency | viability (percent of control)
O=S(=O)(O)CCSSCCS(=O)(=O)O | inactive | 
COC(=O)[C@@H]1[C@H]2C[C@@H]3c4[nH]c5ccccc5c4CCN3C[C@@H]2CC[C@@H]1O | inactive | 
Cc1cn([C@@H]2O[C@H](CO)[C@@H](O)[C@H]2F)c(=O)[nH]c1=O | inactive | 
Cc1ccccc1C(=O)Nc1ccc(C(=O)N2CCCC(O)c3cc(Cl)ccc32)c(C)c1 (stereo not given) | inactive | 
C=CC(=O)N1CCc2ccc(-n3c(=O)ccc4cnc5ccc(-c6cnn(C)c6)cc5c43)cc21 | 6620 nM (active) | 
CC(C)C[C@@H](C=O)NC(=O)[C@H](CC(C)C)NC(=O)[C@H](CC(C)C)NC(=O)OCc1ccccc1 (Cbz-Leu-Leu-Leu-aldehyde) | 469 nM (active) | 
CC[C@H]1OC(=O)[C@H](C)[C@@H](O[C@H]2C[C@@](C)(OC)[C@@H](O)[C@H](C)O2)[C@H](C)[C@@H](O[C@@H]2O[C@@H](C)C[C@H](N(C)C)[C@@H]2O)[C@](C)(O)C[C@@H](C)C(=O)[C@H](C)[C@@H](O)[C@]1(C)O | inactive | 
COc1ccc(CCC(=O)c2c(O)cc(O[C@@H]3O[C@H](CO)[C@@H](O)[C@H](O)[C@@H]3O[C@@H]3O[C@@H](C)[C@H](O)[C@@H](O)[C@@H]3O)cc2O)cc1O | 9350 nM (active) | 
Cc1noc(-c2ccc(CSCCC(=O)O)cc2)c1NC(=O)OC(C)c1ccccc1Cl (stereo not given) | inactive | 
N#Cc1ccc(COC[C@H]2O[C@@H](n3c(NCc4ccc(Cl)c(Cl)c4)nc4c(N)ncnc43)[C@@H](O)[C@@H]2O)cc1 | 9350 nM (active) | 
CC(Cc1ccc(O)c(O)c1)(NN)C(=O)O (stereo not given) | inactive | 
C[C@]12CCC(=O)C=C1[C@@H]1CC1[C@H]1[C@H]3[C@@H]4C[C@H]4[C@@]4(CCC(=O)O4)[C@@]3(C)CC[C@H]12 (stereo not given in full) | inactive | 
CN[C@H]1[C@@H](O)[C@@H]2O[C@@H]3O[C@H](C)CC(=O)[C@]3(O)O[C@@H]2[C@@H](NC)[C@H]1O | 52.6 nM (active) | 
N#CC(=C(O)c1ccc(Cl)cc1Cl)c1nc2cc(Cl)ccc2c(=O)[nH]1 | inactive | 
C[C@](Cc1c[nH]c2ccccc12)(NC(=O)OC1C2CC3CC(C2)CC1C3)C(=O)NC[C@H](NC(=O)CCC(=O)O)c1ccccc1 (stereo not given in full) | inactive | 
O=C(C=CC=Cc1ccc2c(c1)OCO2)N1CCCCC1 | inactive | 
CCc1ccc(C(=O)Nc2cc(CN3CCN(C)CC3)cc(C(F)(F)F)c2)cc1C#Cc1cnc2ccnn2c1 | 20900 nM (active) | 
COc1cccc2c1C(=O)c1c(O)c3c(c(O)c1C2=O)C[C@@](O)(C(=O)CO)C[C@@H]3O[C@H]1C[C@H](N)[C@@H](O)[C@H](C)O1 | 264 nM (active) | 
CC(C)OC(=O)[C@H](C)N[P@](=O)(OC[C@H]1O[C@@H](n2ccc(=O)[nH]c2=O)[C@](C)(F)[C@H]1O)Oc1ccccc1 | inactive | 
CC(C)(O)Cn1c(NC(=O)c2ccc(-c3cn[nH]c3)s2)nc2cc(CN3CCOCC3)ccc21 | 1660 nM (active) | 
